Compound activity as filed in PubChem BioAssay.
IMPase Li inh: IMPase inhibition in cells with lithium potentiation. CHO-M1 cells, IP1 TR-FRET (IP-One), carbachol + lithium. 210,000 tested, 0.35% active. AID 1457. Potency, µM (titrated, usually from 59.4 µM), most hits filed as inhibitors; active means well fitted curve in the direction sought with a large enough effect; inconclusive means small, poorly fitted or top-dose-only effect, or another doubt; inactive means no such curve, though single readings can be large; an effect the other way counts as inactive or inconclusive;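 further: IP1 builds up when IMPase is blocked and the TR-FRET signal falls; nearly all actives have a fitted effect of over 50% in size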
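CHO-M1, 2000 cells/well, 16–30 h culture; cpd + low Li+, 30 min 37C; lysis with d2-IP1/Eu-anti-IP1 Ab, 10 min RT; TR-FRET 665/620 ratio and 620 channel; AC50 via Hill.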
NPSR antag: neuropeptide S receptor (human) antagonism, cAMP; Potency, µM (doses to about 38.3 µM), usual class: inhibitors; 220,000 tested, 1% active; CHO-NPSR cells, cAMP TR-FRET, antagonist mode; active means well fitted curve in the direction sought with a large enough effect; inconclusive means small, poorly fitted or top-dose-only effect, or another doubt; inactive means no such curve, though single readings can be large; an effect the other way counts as inactive or inconclusive; further: nearly all actives have a fitted effect of over 50% in size
Target sequence (Q6W5P4 whole entry, looked up): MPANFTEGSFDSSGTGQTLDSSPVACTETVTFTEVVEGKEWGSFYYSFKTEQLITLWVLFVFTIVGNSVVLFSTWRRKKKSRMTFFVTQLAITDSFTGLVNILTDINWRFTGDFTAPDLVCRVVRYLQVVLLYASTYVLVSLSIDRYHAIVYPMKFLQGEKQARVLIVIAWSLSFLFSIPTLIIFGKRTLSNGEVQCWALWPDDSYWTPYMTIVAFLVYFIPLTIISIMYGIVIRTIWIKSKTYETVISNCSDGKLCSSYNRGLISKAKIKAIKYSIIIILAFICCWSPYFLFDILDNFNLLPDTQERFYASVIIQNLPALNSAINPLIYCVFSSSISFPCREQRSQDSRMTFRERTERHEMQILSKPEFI
IMPase inh: IMPase inhibition in cells | CHO-M1 cells, IP1 accumulation, HTRF TR-FRET ratio | inhibition (IP1 accumulation), % at 46.1 µM | 120,000 tested, under 10 active; active means well fitted curve in the direction sought with a large enough effect in the signal ratio, not every such curve was filed as active; inconclusive means small, poorly fitted or top-dose-only effect, or a change in a side signal; inactive means no such curve, though single readings can be large or run the other way; the % refers to the signal ratio;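 further: cells stimulated with carbachol in lithium chloride buffer; higher means more IMPase inhibition seen as more IP1 and lower FRET ratio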
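CHO-M1 cells (CHO stably expressing M1 receptor), compound up to 46 uM final, stimulated with carbachol (50 uM as added) in buffer with 50mM LiCl, pH 7.4, 30 min at 37C. Cytosolic IP1 read by TR-FRET; AC50 from Hill fits.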
HPGD inh: HPGD (human) dehydrogenase inhibition | P15428 | purified HPGD, NADH fluorescence kinetic, PGE2 substrate | Potency, µM, usual class: inhibitors | 150,000 tested, 4.3% active
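NADH formation kinetics: reaction with 30 uM PGE2 and 1 mM NAD+ (final), 20 nM enzyme, Tris-HCl pH 8 with Tween 20, after 15 min compound preincubation at room temperature. Fluorescence change, last versus first of five reads.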
PNC assembly inh: perinucleolar compartment assembly inhibition; AID 2417; PC3M PTB-GFP, PNC prevalence imaging, 16 h; hits give low values; activity change (PNC), negative = inhibition, % at 10 µM; 140,000 tested, 3.1% active;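 active means readout at or below -70, meaning at least 70% loss of cells showing the perinucleolar compartment, a nuclear body marking cancer cells; inconclusive means readout between -30 and a set limit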
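PC3M cells stably expressing PTB-GFP, 750–1000 cells/well, treated 16 h at 37 °C with compound (23 nl of library stock), in duplicate. After paraformaldehyde fixation and Hoechst stain, imaged at 20x; PNC prevalence scored by image analysis.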
ALDH1A1 block: blocks purified human ALDH1A1 activity | P00352 | Potency, µM (series often up to 75.3 µM), most hits filed as inhibitors | 220,000 tested, 7.3% active | Purified ALDH1A1, NADH fluorescence, propionaldehyde substrate
Large screens that a line does not name were inactive. Rows were chosen to be rich in hits. Some 11% of all compounds tested hit in one or more screens of this group. Unless noted, the call rests on the fitted dose curve; in most records, active means well fitted inhibition curve with a large enough effect (not every such curve was filed as active); inconclusive means small, poorly fitted or top-dose-only effect, or another doubt; inactive means no such curve, though single readings can be large or run the other way.

O=C1CSC2(C(=O)N3CCCc4cccc2c43)N1c1cccc(C(F)(F)F)c1 (configuration not stated)	ALDH1A1 block inconclusive
O=C(O)c1nn(CCOc2cccc(Cl)c2)c(=O)c2ccccc12	none (no result: IMPase inh, HPGD inh, PNC assembly inh)
Cn1c(=O)c2c(nc(CN3CCC(C(N)=O)CC3)n2Cc2c(F)cccc2Cl)n(C)c1=O	ALDH1A1 block inconclusive
CCOC(=O)N1CCN(C(=O)CSc2nnc(CNC(=O)c3c(F)cccc3Cl)o2)CC1	PNC assembly inh inconclusive
CN1CCN(CCCNC(=O)c2cc3c(-c4ccc(Cl)cc4)nn(C)c3s2)CC1	NPSR antag 10µM, HPGD inh inconclusive, ALDH1A1 block inconclusive
CC1=Nc2ccccc2NC(=O)C1Sc1nnc(C)s1 (configuration not stated)	none
CCN=c1scc(-c2ccco2)n1/N=C/c1ccc(O)cc1	HPGD inh inconclusive, PNC assembly inh inconclusive, ALDH1A1 block 20µM
CC(=O)N/C(=C\c1ccccc1)C(=O)OCC(=O)N(C)C1CCCCC1	none
Cc1cc(N2C(=O)C(O)=C(C(=O)c3cccs3)C2c2cccc(O)c2)no1 (configuration not stated)	PNC assembly inh inconclusive
O=C1CCCN1Cc1ncnn1-c1ccccc1	PNC assembly inh -100
Cc1ccc(NC(=O)COC(=O)C(NS(=O)(=O)c2ccc(Cl)cc2)C(C)O)c(Br)c1 (configuration not stated)	PNC assembly inh inconclusive, ALDH1A1 block 3.5µM (no result: IMPase inh)
NNc1nc(Nc2ccccc2)nc(N2CCCCC2)n1	none
COC(=O)c1c(NC(=O)COC(=O)Cn2cnc3ccccc32)sc(C)c1C	ALDH1A1 block 25.1µM
CCc1cc(C(=O)O)c(NC(=O)C(c2ccccc2)c2ccccc2)s1	ALDH1A1 block 12.6µM
O=C(COc1ccc(/C=N/NC(=O)c2ccccc2)cc1)Nc1ccc([N+](=O)[O-])cc1	none
COCCOC(=O)c1c(C)oc2ccc(OCc3ccccc3)cc12	PNC assembly inh -114 (no result: IMPase inh)
S=C(Cc1cccnc1)N1CCOCC1	HPGD inh 22µM, ALDH1A1 block 13µM (no result: IMPase inh)
CC(=O)Nc1ccc(-c2csc(N/N=C(/C)c3ccccc3)n2)cc1	none (no result: IMPase Li inh, IMPase inh, HPGD inh, PNC assembly inh, ALDH1A1 block)
CCN(CC)c1ccc(/C=N/NS(=O)(=O)c2cccc([N+](=O)[O-])c2)cc1	ALDH1A1 block 3.55µM
O=C(Nc1ccc(N2CCCC2)c(Cl)c1)c1ccco1	ALDH1A1 block inconclusive
Cc1ccc2nc3c(nc2c1C)C(O)=C3O	none (no result: IMPase Li inh, IMPase inh, HPGD inh, PNC assembly inh, ALDH1A1 block)
CC(NC(=O)Cn1ccsc1=N)C12CC3CC(CC(C3)C1)C2 (configuration not stated)	none
CC(C)C1CC(=O)NC(SCC(=O)Nc2ccc(Br)cc2)=C1C#N (configuration not stated)	PNC assembly inh inconclusive, ALDH1A1 block 8.9µM
Cc1nnsc1C(=O)NC(C)C12CC3CC(CC(C3)C1)C2 (configuration not stated)	none
COc1ccc(-n2c(SCC#N)nnc2-c2ccc(NS(=O)(=O)c3ccc(C)cc3)cc2)cc1	NPSR antag inconclusive, HPGD inh 14µM, PNC assembly inh inconclusive, ALDH1A1 block inconclusive
COc1cc(NC(=S)NCCO)c(OC)cc1Cl	none (no result: IMPase Li inh, IMPase inh, HPGD inh, PNC assembly inh, ALDH1A1 block)
O=S(=O)(Nc1nc(CN2CCOCC2)nc2sc3c(c12)CCCC3)c1cc(F)ccc1F	ALDH1A1 block 14µM
CC1(C)O[C@H]2OC([C@H](O)CON3C(=O)c4ccccc4C3=O)[C@H](O)[C@H]2O1 (some centres not stated)	HPGD inh 16µM (no result: IMPase inh)
Clc1ccc(-n2c(SC/C=C/c3ccccc3)nnc2-c2cccnc2)cc1	NPSR antag inconclusive, PNC assembly inh inconclusive, ALDH1A1 block inconclusive
CN1CCN(C(=S)NC(=O)c2ccc(S(=O)(=O)N3CCOCC3)cc2)CC1	ALDH1A1 block 9.5µM (no result: IMPase inh, HPGD inh, PNC assembly inh)
CC1CCc2c(sc(N)c2C(=O)OC(C)C)C1 (configuration not stated)	HPGD inh 28µM, ALDH1A1 block 11µM
Cc1[nH]n(-c2ccccc2)c(=O)c1C(c1cc(Cl)ccc1O)c1c(C)[nH]n(-c2ccccc2)c1=O	none (no result: IMPase Li inh, NPSR antag, HPGD inh, PNC assembly inh, ALDH1A1 block)
Cc1ccc(S(=O)(=O)NCc2ccc3c(c2)cc(C)n3C)cc1	PNC assembly inh inconclusive, ALDH1A1 block 20µM
CCOC(=O)c1ccc(NS(=O)(=O)c2ccc3[nH]c(=O)[nH]c3c2)cc1	HPGD inh 28µM, ALDH1A1 block 16µM
CCC(C)Sc1nc2c(c(=O)[nH]c(=O)n2C)n1CC(O)COc1ccccc1C (configuration not stated)	HPGD inh 40µM, ALDH1A1 block 14µM
CCOC(=O)/C(C#N)=C1/C=Cc2ccccc2N1CC	PNC assembly inh -99
Cc1cc(C)c2nc(-c3ccccn3)cc(C(=O)Nc3cc(C)on3)c2c1	IMPase Li inh inconclusive, NPSR antag inconclusive, HPGD inh inconclusive, PNC assembly inh -86, ALDH1A1 block inconclusive
